Test results taken from PubChem BioAssay (NCATS).
Inconclusive results are not listed. Calls of active or inactive are those of the source. Unless noted, calls follow the shape of the dose curve; as a rule, active = well fitted curve in the direction sought with a large enough effect; inconclusive = small, poorly fitted or top-dose-only effect, or another doubt; inactive = no such curve, though single readings can be large; an effect the other way counts as inactive or inconclusive.

What was measured:
[1] = Validation of Assay for Modulators of Lamin A Splicing (AID 1459; active = well fitted curve in the direction sought with a large enough effect in the signal ratio; the % refers to the signal ratio;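 also: cells exposed to compound for two days before reading; ratio rise marks activators and ratio drop marks inhibitors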); conditions: Lamin A splicing dual RFP/GFP fluorescence reporter; series mostly up to 9.22 µM
Outline: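 Readout: ratio of GFP (500-530 nm) to RFP (575-640 nm) total object intensity by 488 nm laser-scanning cytometry after 48 hrs. Cells were HeLa S3 clones carrying lamin A-EGFP minigene plus DsRed2 viability reporter; vehicle 0.5% DMSO final.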

[2] = target: DNA repair nuclease/redox regulator APEX1 (Homo sapiens) (UniProt P27695); assay: qHTS Validation Assay for Inhibitors of the Human Apurinic/apyrimidinic Endonuclease 1 (APE1) (AID 1705; also: potency is read from the fitted curve at half-maximal effect); conditions: purified APE1 endonuclease activity, fluorescence, titration; series mostly up to 57.1 µM
Sequence of DNA repair nuclease/redox regulator APEX1 (Homo sapiens) (P27695 whole entry, looked up): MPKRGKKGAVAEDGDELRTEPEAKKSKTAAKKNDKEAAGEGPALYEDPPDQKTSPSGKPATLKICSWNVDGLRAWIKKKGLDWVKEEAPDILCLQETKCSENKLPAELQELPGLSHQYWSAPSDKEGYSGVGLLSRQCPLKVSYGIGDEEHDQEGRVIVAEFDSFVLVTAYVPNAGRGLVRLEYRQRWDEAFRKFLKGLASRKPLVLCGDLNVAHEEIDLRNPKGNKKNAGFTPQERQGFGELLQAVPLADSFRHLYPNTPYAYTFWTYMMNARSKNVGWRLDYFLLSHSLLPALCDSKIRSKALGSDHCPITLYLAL
Outline: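 Read-out: TAMRA fluorescence (525 nm ex, 598 nm em) from cleavage of a quenched THF abasic-site duplex, 50 nM final; activity taken as intensity change between third and first of three reads 60 s apart.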

[3] = Counterscreen for APE1 Inhibitors: Fluorescent Dye Displacement Validation Assay (AID 1707); conditions: fluorescent dye displacement from DNA; series mostly up to 57.1 µM
Outline: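 Loss of Thiazole Orange fluorescence marks promiscuous DNA binders. The dye (250 nM) is mixed with 50 nM abasic-site dsDNA in pH7.5 Tris buffer containing MgCl2, then compounds are added and emission is read once.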

[4] = target: Endonuclease 4 (Escherichia coli (strain K12)) (UniProt P0A6C1); assay: Counterscreen for APE1 Inhibitors: qHTS Validation Assay for Inhibitors of Endonuclease IV (AID 1708); conditions: E. coli endonuclease IV, DNA cleavage fluorescence; series mostly up to 57.1 µM
Outline: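 Conditions: 2 nM enzyme, 50 nM TAMRA/BHQ-2 substrate, pH 7.5 Tris buffer with 2 mM MgCl2, RT. Compound preincubation 15 min; readout three fluorescence reads 60 s apart, third-minus-first.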

[5] = qHTS for differential inhibitors of proliferation of Plasmodium falciparum line 7G8 (AID 1815); conditions: Plasmodium falciparum 7G8 proliferation inhibition; series mostly up to 28.7 µM;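 also: parasite growth measured after three days of incubation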; also: potency is read from the fitted curve at half-maximal effect
[6] = qHTS for differential inhibitors of proliferation of Plasmodium falciparum line GB4 (AID 1816); conditions: Potency: Plasmodium falciparum GB4 proliferation inhibition; series mostly up to 28.7 µM;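 also: parasite growth measured after 72 h incubation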; also: potency is read from the fitted curve at half-maximal effect
[7] = qHTS for differential inhibitors of proliferation of Plasmodium falciparum line 3D7 (AID 1876); also: potency is read from the fitted curve at half-maximal effect; conditions: P. falciparum 3D7 proliferation inhibition; series mostly up to 28.7 µM
[8] = Cell Viability - LYMP2-012 (AID 982); conditions: LYMP2-012 lymphoblastoid cell viability qHTS; series mostly up to 92.2 µM;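 also: cellular ATP by luciferase luminescence where a drop means cytotoxicity; cells exposed to compound for one day before reading; nearly all actives have a fitted effect of over 55% in size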
[9] = Cell Viability - LYMP2-014 (AID 983); conditions: LYMP2-014 lymphoblastoid cells, viability qHTS; series mostly up to 92.2 µM;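 also: cells exposed to compound for 24 h at 37 °C; nearly all actives have a fitted effect of over 50% in size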
Outline: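 Cells are plated at 2500/well and left 5 hr at 37 C. Compounds are added across a concentration range and incubated 24 hr at 37 C in complete medium. CellTiter-Glo is added, and luminescence is read after 30 min at room temperature.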

[10] = Cell Viability - LYMP2-016 (AID 984); conditions: LYMP2-016 lymphoblastoid cell viability, qHTS; series mostly up to 92.2 µM;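 also: cells exposed to compound for 24 hours at 37 °C; nearly all actives have a fitted effect of over 55% in size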
Outline: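 qHTS, 1536-well: 2500 LYMP2-016 cells/well, 5 hr 37 C, compound added, 24 hr 37 C, CellTiter-Glo 30 min RT, luminescence. Tetraoctylammonium bromide positive control. AC50 via Hill fit.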

[11] = Cell Viability - LYMP2-018 (AID 985); conditions: LYMP2-018 lymphoblastoid cells, viability (qHTS); series mostly up to 92.2 µM;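 also: compound exposure lasted 24 hr at 37 °C; nearly all actives have a fitted effect of over 50% in size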
Outline: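 Seed 2500 lymphoblastoid cells per well, incubate 5 hr at 37 C, add compound and incubate 24 hr at 37 C, add CellTiter-Glo, wait 30 min at room temperature, then read luminescence.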

[12] = Cell Viability - LYMP2-020 (AID 986); conditions: series mostly up to 92.2 µM;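 also: cells exposed to compound for 24 h at 37 °C; nearly all actives have a fitted effect of over 55% in size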
Outline: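 Seed 2500 cells per well and incubate 5 hr at 37 C. Add compounds at a concentration series and incubate 24 hr at 37 C. Add CellTiter-Glo, wait 30 min at RT, read luminescence, and fit a Hill curve for AC50.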

[13] = Cell Viability - LYMP2-022 (AID 987); conditions: LYMP2-022 lymphoblastoid cell viability; series mostly up to 92.2 µM; also: nearly all actives have a fitted effect of over 55% in size
Outline: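 Cells were seeded at 2500 per well, rested 5 hr at 37 C, and treated with titrated compounds for 24 hr at 37 C. Cellular ATP was then quantified by luciferase luminescence, and AC50 values were derived from Hill-modelled concentration-response curves.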

[14] = Cell Viability - LYMP2-024 (AID 988); conditions: LYMP2-024 lymphoblastoid cell viability; series mostly up to 92.2 µM; also: nearly all actives have a fitted effect of over 60% in size
Outline: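 qHTS cytotoxicity, human lymphoblastoid line, complete medium; 24 h cpd treatment, 37 C; CellTiter-Glo ATP luminescence readout; tetraoctylammonium bromide positive control; AC50 via Hill fit.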

[15] = Cell Viability - LYMP2-026 (AID 989); conditions: LYMP2-026 lymphoblastoid cell viability, qHTS; series mostly up to 92.2 µM;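 also: cells exposed to compound for 24 h at 37 °C; nearly all actives have a fitted effect of over 50% in size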
Outline: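 Cells are seeded at 2500 per well and held 5 hr at 37 C. Compounds are added in concentration series for 24 hr, then CellTiter-Glo reagent is applied and luminescence read.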

[16] = target: Alpha-galactosidase A (Homo sapiens) (UniProt P06280); assay: Counterscreen for Glucocerebrosidase Inhibitors: qHTS Assay for Human alpha-Galactosidase at pH 4.5 (AID 992); conditions: purified enzyme, fluorogenic substrate; series mostly up to 76.9 µM
Sequence of Alpha-galactosidase A (Homo sapiens) (P06280 whole entry, looked up): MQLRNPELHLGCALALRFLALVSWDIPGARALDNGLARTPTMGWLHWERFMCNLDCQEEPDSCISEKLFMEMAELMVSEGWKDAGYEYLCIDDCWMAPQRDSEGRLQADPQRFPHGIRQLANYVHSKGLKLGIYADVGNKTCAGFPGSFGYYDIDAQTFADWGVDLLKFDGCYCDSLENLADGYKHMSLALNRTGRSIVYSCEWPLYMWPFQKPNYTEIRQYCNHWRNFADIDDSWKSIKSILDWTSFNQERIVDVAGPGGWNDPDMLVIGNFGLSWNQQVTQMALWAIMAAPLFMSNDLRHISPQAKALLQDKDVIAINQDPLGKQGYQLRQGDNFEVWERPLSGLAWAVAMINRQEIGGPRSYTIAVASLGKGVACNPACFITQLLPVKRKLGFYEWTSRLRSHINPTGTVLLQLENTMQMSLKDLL
Outline: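 Each compound is preincubated briefly with 2 nM enzyme before substrate addition (80 uM); plates then sit 20 min at ambient temperature, are quenched with 1M NaOH/1M glycine, and read fluorometrically.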

[17] = Cell Viability - LYMP1-002 - Assay at 24 hr (AID 993); conditions: LYMP1-002 lymphoblastoid cells viability; series mostly up to 92.2 µM
Outline: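 Acute toxicity is measured as concentration-dependent loss of cellular ATP in a human lymphoblastoid line (Coriell LYMP1-002) after 24 h treatment in complete medium. ATP is quantified by luciferase luminescence and AC50 derived by Hill modelling.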

[18] = Cell Viability - LYMP1-002 - Assay at 40 hr (AID 994); conditions: LYMP1-002 lymphoblastoid cell viability; series mostly up to 92.2 µM; also: nearly all actives have a fitted effect of over 60% in size
Outline: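 Cells are plated at 2500 per well and rested 5 hr at 37 C. Compounds are added and incubated 40 hr at 37 C. CellTiter-Glo reagent is added for 30 min at room temperature before luminescence is read.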

[19] = target: alpha-glucosidase (Oryza sativa, rice) (UniProt Q653V4); assay: Counterscreen for Glucocerebrosidase Inhibitors: qHTS Assay for Rice alpha-Glucosidase at pH 5.0 (AID 997); conditions: rice alpha-glucosidase enzyme activity; series mostly up to 76.9 µM
Outline: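 Endpoint fluorogenic assay at pH 5.0: compounds (0.7 nM to 77 uM) titrated against 4 nM rice enzyme and 400 uM 4-MU-alpha-glucoside for 20 min at room temperature; NaOH/glycine stop, read ex 365/em 440 nm, Hill-fitted AC50.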

Measured: Potency

C=CCN1CCc2c(cc(O)c(O)c2Cl)C(c2ccccc2)C1 (centres undefined)
active: [5] 5.01 µM | [6] 5.01 µM | [7] 7.94 µM
inactive: [1] | [2] | [3] | [4]

NC(=O)c1ccccc1
inactive: [8] | [9] | [10] | [11] | [12] | [13] | [14] | [15] | [16] | [17] | [18] | [19] | [1] | [2] | [3] | [4] | [5] | [6] | [7]

CC(N)(Cc1ccc(O)cc1)C(=O)O (centres undefined)
inactive: [1] | [2] | [3] | [4] | [5] | [6] | [7]

C[C@H](NC(=O)/C(C#N)=C/c1ccc(O)c(O)c1)c1ccccc1
active: [5] 7.08 µM | [6] 11.2 µM | [7] 14.1 µM
inactive: [16] | [19] | [1] | [2] | [3] | [4]

C=CC1(C)CC(=O)C2(O)C(C)(O1)C(OC(C)=O)C(O)C1C(C)(C)CCC(O)C12C (centres undefined)
inactive: [1] | [2] | [3] | [4] | [6] | [7]

CC(C)C[C@H](NC(=O)C1OC1C(=O)O)C(=O)NCCCCN=C(N)N (some centres undefined)
inactive: [1] | [2] | [3] | [4]
active: [5] 4.47 µM | [6] 3.16 µM | [7] 2.51 µM

N#C/C(=C\c1ccc(O)c(O)c1)C(=O)NCCc1ccccc1
active: [5] 8.91 µM | [6] 10 µM | [7] 11.2 µM
inactive: [16] | [19] | [1] | [2] | [3] | [4]

COC(=O)C(N)Cc1ccc(Cl)cc1 (centres undefined)
inactive: [1] | [2] | [3] | [4] | [5] | [6] | [7]

COc1cc2c(CCNC(C)=O)c[nH]c2cc1O
inactive: [16] | [19] | [1] | [3] | [4] | [5] | [7]
active: [2] 39.8 µM

Nn1nnc2ccccc21
inactive: [19] | [1] | [2] | [3] | [4]
active: [5] 12.6 µM

CC1=C(C(=O)O)N2C(=O)[C@@H](NC(=O)C(N)C3=CCC=CC3)[C@H]2SC1 (some centres undefined)
inactive: [1] | [2] | [3] | [4] | [5] | [6] | [7]

OC[C@H]1NC[C@@H](O)[C@@H]1O
inactive: [1] | [2] | [3] | [4] | [5] | [6] | [7]

O=C(O)/C=C/c1cnc[nH]1
inactive: [1] | [2] | [3] | [4] | [5] | [6] | [7]

O=[N+]([O-])c1cccc2c(Br)[nH]nc12
inactive: [16] | [19] | [1] | [2] | [3] | [4] | [5] | [7]

O=C1C2C=CC=CC2=NC(=S)N1CCN1CCC(=C(c2ccc(F)cc2)c2ccc(F)cc2)CC1 (centres undefined)
active: [5] 8.91 µM
inactive: [1] | [2] | [3]

CC1C(=O)N(C)C(=O)c2nc[nH]c21 (centres undefined)
inactive: [1] | [2] | [3] | [4] | [5] | [6] | [7]

COc1cccc(OC)c1OCCNCC1CSc2ccccc2O1 (centres undefined)
inactive: [1] | [2] | [3]
active: [5] 7.94 µM | [6] 4.47 µM

NCCCCN
inactive: [19] | [1] | [2] | [3] | [4] | [5] | [6] | [7]

COc1cc(C(O)C(=O)O)ccc1O (centres undefined)
inactive: [1] | [2] | [3] | [4] | [5] | [6] | [7]

c1ccc2nc(C3=NCCN3)ccc2c1
inactive: [19] | [1] | [2] | [3] | [5] | [7]

Cc1ccc2c(c1)C(N1CCN(C)CC1)=Nc1cccnc1N2
inactive: [19] | [1] | [2] | [3]

CCCc1c(-c2ccc(O)cc2)nn(-c2ccc(O)cc2)c1-c1ccc(O)cc1
inactive: [16] | [19] | [1] | [2] | [3] | [6] | [7]

CC(=O)C(C)=O
inactive: [8] | [9] | [10] | [11] | [12] | [13] | [14] | [15] | [16] | [17] | [18] | [19] | [1] | [2] | [3] | [5] | [6] | [7]

O[Si](CCCN1CCCCC1)(c1ccc(F)cc1)C1CCCCC1 (centres undefined)
inactive: [1] | [2] | [3]
active: [5] 0.0708 µM | [6] 0.0398 µM | [7] 0.0794 µM

CCCn1c(=O)c2[nH]c(-c3ccc(S(=O)(=O)O)cc3)nc2n(CCC)c1=O
inactive: [16] | [19] | [1] | [2] | [5] | [7]

NC1(C(=O)O)CCCCC1
inactive: [19] | [1] | [2] | [3] | [5] | [6] | [7]
